Measurements published in the supplement of paper PMC10681739.

Columns and labels:
ETS1 [1] = biological target: T1, ETS1 (UniProt P14921); experiment: ETS1 binding intensity (PBM fluorescence), ETS1 alone (arbitrary fluorescence units); higher = stronger binding; settings: ETS1 concentration 1 nM; RUNX1 concentration 0 nM
T1 sequence: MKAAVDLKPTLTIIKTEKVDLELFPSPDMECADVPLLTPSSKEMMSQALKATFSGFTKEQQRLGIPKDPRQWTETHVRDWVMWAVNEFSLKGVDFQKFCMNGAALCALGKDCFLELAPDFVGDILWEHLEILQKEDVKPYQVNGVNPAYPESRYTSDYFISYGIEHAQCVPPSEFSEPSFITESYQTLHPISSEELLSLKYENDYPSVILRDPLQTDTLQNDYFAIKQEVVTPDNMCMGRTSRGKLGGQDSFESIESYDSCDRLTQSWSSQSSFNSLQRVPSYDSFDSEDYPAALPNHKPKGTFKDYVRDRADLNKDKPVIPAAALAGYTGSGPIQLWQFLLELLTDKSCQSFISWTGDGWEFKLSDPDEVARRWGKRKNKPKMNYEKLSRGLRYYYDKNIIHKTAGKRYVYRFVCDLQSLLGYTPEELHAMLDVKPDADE

RUNX1 [2] = biological target: RUNX1 (UniProt Q01196); experiment: RUNX1 binding intensity (PBM fluorescence), RUNX1 alone (arbitrary fluorescence units); higher = stronger binding; settings: RUNX1 concentration 2 nM; ETS1 concentration 0 nM
Procedure: (§1)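 Cooperative gcPBM on 36-bp genomic probes with neighbouring ETS1 and RUNX1 sites. Recombinant human RUNX1 (2 nM) was incubated alone or with ETS1 (25 nM) and detected with anti-RUNX1 antibody plus Alexa488 secondary. Values are medians over 4 replicate spots; the RUNX1+ETS1 data were normalised to the RUNX1-only data. The probes sit in constant array flanks that are not printed.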

ETS1 [3] = biological target: T1, ETS1; experiment: ETS1 binding intensity (PBM fluorescence) in presence of RUNX1, normalised to ETS1-only experiment (arbitrary fluorescence units); higher = stronger binding; settings: ETS1 concentration 1 nM; RUNX1 concentration 25 nM
RUNX1 [4] = biological target: RUNX1 (UniProt Q01196); experiment: RUNX1 binding intensity (PBM fluorescence) in presence of ETS1, normalised to RUNX1-only experiment (arbitrary fluorescence units); higher = stronger binding; settings: RUNX1 concentration 2 nM; ETS1 concentration 25 nM
Procedure: as §1
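Throughout, for RUNX1 binding intensity (PBM fluorescence) in presence of ETS1, normalised to RUNX1-only experiment: Full-length recombinant human ETS1 or RUNX1 bound to double-stranded 36-bp genomic probes on microarrays, detected by protein-specific primary antibody and Alexa488 secondary, spot fluorescence as median of four replicate spots.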
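Throughout, for RUNX1 binding intensity (PBM fluorescence), RUNX1 alone: Full-length recombinant human RUNX1 bound to double-stranded 36-bp genomic probes on a high-density microarray, scored as Alexa488 fluorescence per spot via anti-RUNX1 antibody, median of four replicate spots.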

Sequence of RUNX1 (Q01196 whole entry): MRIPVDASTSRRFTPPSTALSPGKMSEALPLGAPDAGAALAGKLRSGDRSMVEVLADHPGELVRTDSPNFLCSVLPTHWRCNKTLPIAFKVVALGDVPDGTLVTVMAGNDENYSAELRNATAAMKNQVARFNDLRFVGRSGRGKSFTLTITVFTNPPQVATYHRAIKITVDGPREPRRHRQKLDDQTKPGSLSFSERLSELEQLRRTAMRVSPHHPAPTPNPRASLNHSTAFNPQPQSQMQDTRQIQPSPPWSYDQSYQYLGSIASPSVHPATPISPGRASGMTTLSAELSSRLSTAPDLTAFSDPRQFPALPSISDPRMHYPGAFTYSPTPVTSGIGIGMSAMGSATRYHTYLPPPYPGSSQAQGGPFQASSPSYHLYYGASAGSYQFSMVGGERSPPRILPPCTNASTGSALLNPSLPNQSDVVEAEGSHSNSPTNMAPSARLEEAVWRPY

Sequence | ETS1 binding intensity (ETS1 [1]) | RUNX1 binding intensity (RUNX1 [2]) | ETS1 binding intensity (ETS1 [3]) | RUNX1 binding intensity (RUNX1 [4])
CGGTTCCGGCGCCTGAAGTTTTAGCTGCGGTGGCGG | 347 | 794 | 676 | 1720
AAAGAGGAAATCACGTACCCGAAAACCACATGCACA | 530 | 1010 | 1370 | 928
GCAAGGCAACAGGAAATTGTGGGGAAATTTTAAAAA | 3930 | 770 | 6190 | 1070
AGGTTTTGAAAGAGGAAACCACATACCCGAAAACCA | 1120 | 1030 | 2030 | 1160
GGCCGGGGGCAGGAAGCTGCGGCGCTGGCTCCCCCC | 2510 | 649 | 3390 | 884
GCAATGCCGCTACCGGAAGTGCGGGTCGCGCTCCCG | 26000 | 749 | 26000 | 1620
GCGCAGGTCCCGGATGTTGCGGACAGTATGAGGCAA | 3250 | 661 | 4560 | 1570
CCGATTTCCCCGGACGTGGTGAGACCGCGCTTCGTC | 591 | 835 | 855 | 1280
GCAGCTGCAAACAGGAAACCACAGCAGCGTAGCGGA | 2910 | 962 | 8470 | 1710
CAGTGCCAGCCGGAACTTGTGGTTCGGACCGTGGGT | 882 | 1040 | 2100 | 1420
CAGGGTGTCGGCTTCCGGCGGTTGCCCACTTTCGGC | 1100 | 763 | 1090 | 1790
GAAGTGAGGTCAGGATGTGGTGGGTGACCCCTGAAA | 911 | 768 | 1340 | 1090
TTCAGTCCTGGTTTCCTGTGGTTCTAGGATCTTTAT | 903 | 828 | 957 | 1440
AAGTTCTTCCGGGTCTGCAGTCTGTGGTGTGTTTGC | 478 | 810 | 422 | 1710
